Sampled rows, rich in hits. Any-hit rate of the full collection: about 5.2%.
FBPA coupling cs: counter-screen for Giardia aldolase inhibitors: coupling enzyme system; activity change, negative = inhibition, % at 58.2 µM, hits read low; AID 2472; actives 0.67% (n = 290,000); coupling enzyme system counterscreen, AmpLite Red fluorescence; in the data active means activity change below about -30%
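Counterscreen of the coupled detection system alone, without aldolase: glyceraldehyde-3-phosphate coupling enzymes plus AmpLite Red readout. Compounds at 57.5 uM final, 10 min RT preincubation, 20 min RT reaction, fluorescence 525/598 nm.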
Tau fluor counter: counter-screen for tau fibril formation inhibitors; tau K18 P301L Alexa594 fluorescence, heparin fibrillization; Potency, µM (highest dose often 57.7 µM), for inactives: at the top dose activity change, negative = decrease; actives 0.93% (n = 280,000); further: potency means the concentration at half of the fitted maximal effect; nearly all actives have a fitted effect of over 55% in size
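Human tau K18 P301L (15 uM unlabeled, 0.24 uM Alexa 594-labeled) in 100 mM sodium acetate pH 7 with 20 uM heparin, 6 hr at 37 C. ThT 30 uM added, 1 hr ambient; Alexa 594 FP and total fluorescence read at 555/632 nm.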
Sfp PPTase inh: blocks B. subtilis Sfp PPTase activity; Q9F4F7; Biochemical Sfp PPTase activity, qHTS; Potency, µM, for inactives: largest response in the series, negative = inhibition, usual class: inhibitors; actives 3.5% (n = 310,000);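 further: the enzyme is Sfp with the accession as filed and its product quenches rhodamine fluorescence; potency means the concentration at half of the fitted maximal effect; 0% = enzyme reaction without inhibitor and -100% = no enzyme wells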
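Reaction rates are the 30-min fluorescence difference (ex 525, em 598 nm) in wells containing 15 nM Sfp, 5 uM rhodamine-CoA and 12.5 uM BHQ-2-YbbR at pH 7.6 with 10 mM MgCl2.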
Tau ThT inhib: tau fibrillization inhibition (ThT binding); P10636; recombinant tau K18 P301L (four-repeat tau fragment), heparin-induced fibrillization, ThT fluorescence; actives 2.1% (n = 270,000); Potency, µM (highest dose often 57.4 µM), without a hit: at the highest dose activity, negative = inhibition, hits mostly inhibitors; AID 1460; further: potency means the concentration at half of the fitted maximal effect; nearly all actives have a fitted effect of over 55% in size
Target sequence (P10636 561-689 P618L limits assumed): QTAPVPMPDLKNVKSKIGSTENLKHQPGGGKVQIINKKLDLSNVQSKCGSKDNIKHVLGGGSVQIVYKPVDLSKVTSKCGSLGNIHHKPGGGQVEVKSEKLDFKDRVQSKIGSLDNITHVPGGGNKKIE
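In this qHTS, human K18 P301L tau is incubated with compound and heparin for 6 hr at 37 C, and Thioflavin T fluorescence then reports fibril load.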
Tau fibril FP: blocks human tau fibril formation measured by polarization. P10636. K18 P301L tau heparin fibrillization, Alexa594 FP, 6 h. Potency, µM (top dose mostly 57.7 µM), for the others: at the highest dose activity, negative = inhibition, actives largely listed as inhibitors. actives 0.39% (n = 280,000). AID 1468; further: potency means the concentration at half of the fitted maximal effect; nearly all actives have a fitted effect of over 55% in size
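Compound effects on tau fibrillization are measured by Alexa 594 fluorescence polarization (ex 555, em 632 nm). K18 P301L tau is used at 15 uM with 0.24 uM labeled tracer, and 20 uM heparin induces aggregation over 6 hr at 37 C.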
The depositor's hits bear a star; ? = inconclusive; nt = not tested or not shown; ! = not confirmed by another sample; [ ] = dose if it differs, or a comment. Unless noted, the call rests on the fitted dose curve; in most records, active means well fitted curve in the direction sought with a large enough effect; inconclusive means small, poorly fitted or top-dose-only effect, or another doubt; inactive means no such curve, though single readings can be large; an effect the other way counts as inactive or inconclusive. Unless noted, on the % scale 0 is the no-effect control and ±100 the full control effect.

SMILES | FBPA coupling cs | Tau fluor counter | Sfp PPTase inh | Tau ThT inhib | Tau fibril FP
N#CC1=C(N)C(C#N)(C#N)[C@H](c2cccnc2)[C@H]2CN(C(=O)OCc3ccccc3)CC=C12 | 0 | -16% | -20% | 16µM* | ?
Nc1ccccc1N=Cc1ccc(-c2cccc(Cl)c2)o1 | -1 | ? | 32µM* | ? | -8%
COc1ccc(CCNC(=O)Cc2c(C)c3ccc(O)c(C)c3oc2=O)cc1OC | nt | -7% | nt | -2% | -6%
COc1ccc2[nH]cc(CCNc3ncnc4ccc(-c5ccccc5C#N)cc34)c2c1 | 0 | 14µM*[quencher] | 15% | ? | 14%
C=CCNC1=C(Cl)C(=O)c2ccccc2C1=O | -35* | 7% | -10% | 1% | 2%
O=C(CCSCCc1ccccn1)Nc1ccc(Cl)cc1 | nt | -7% | nt | 4% | -6%
COc1ccc(NC(=O)c2ccco2)cc1NC(=O)c1c(OC)cccc1OC | -1 | -19% | 19% | ? | 0%
O=C1/C(=C/c2ccc([N+](=O)[O-])cc2)CCc2ccccc21 | -4 | -22% | 15% | ? | -4%
COc1ccc(NS(=O)(=O)c2ccc3[nH]c4c(c3c2)CCCC4)c(OC)c1 | nt | 16µM*[quencher] | nt | -7% | 15%
CCN1CCN(Cc2ccc(NC(=O)c3ccc(C)c(NC(=O)c4ccc5n[nH]nc5c4)c3)cc2C(F)(F)F)CC1 | 8 | 4% | -1% | 6% | 1%
CN(C)c1ccc(/C=C/C(=O)c2ccc3c(c2)OCCO3)cc1[N+](=O)[O-] | 0 | ? | -3% | 3.5µM* | 5%
Cc1ccc2c(c1)N(C(=O)C1CCN(S(=O)(=O)c3c(C)noc3/C=C/c3ccccc3F)CC1)CCO2 | nt | -9% | nt | 1% | -4%
CCc1ccc2oc(-c3ccc(C)c(NC(=O)c4ccc(C#N)cc4F)c3)nc2c1 | nt | -4% | nt | -1% | -2%
COC(=O)C1=C(C)N(CCc2c[nH]c3ccccc23)C(=O)/C1=C\N(C)C | -3 | ? | 18µM* | 14µM* | -17%
Cc1cc(C)c(C#N)c(SCSCc2ccccc2)n1 | -9 | -23% | 20µM* | -15% | ?
CC(C)CC(=O)/C(=C\c1ccc(Cl)cc1Cl)n1cncn1 | 0 | 7% | 32µM* | ? | 1%
COc1ccc(C(=O)/C=C/c2ccc(N(C)C)cc2)c(OC)c1 | 0 | 14µM*[quencher] | -18% | ? | -3%
CC(C)(Oc1ccc(C2CCCc3ccccc32)cc1)C(=O)O (stereo not drawn) | nt | nt | -3% | nt | nt
COCCCn1c(O)c(/C=C2\N=C(C#N)C(=Nc3ccc(C)cc3)O2)sc1=S | -1 | ? | 13µM* | 11µM* | ?
S=c1[nH]c2ccccc2n1CCOc1ccccc1 | 0 | nt | 89µM* | nt | nt
CN(C)c1ccc(N=Nc2ccccc2C(=O)OCC(=O)NCC2CCCCC2)cc1 | 4 | 14% | ? | 1.8µM* | ?
CC(C)(C)OC(=O)N1CCN(c2ccc([N+](=O)[O-])cc2)CC1 | 1 | -14% | 4% | 4µM* | -2%
COC(=O)N/N=C/c1cc(N=Nc2ccccc2Cl)ccc1O | 0 | ? | -13% | 1.6µM* | -2%
Cc1cccc(NC(=O)Cc2c(F)cccc2Cl)n1 | 0 | nt | 5% | nt | nt
CCCCc1nnc(NC(=O)C2CC(=O)N(c3ccc(C)cc3)C2)s1 (stereo not drawn) | 4 | -17% | 9% | -17% | 0%
SMILES | FBPA coupling cs | Tau fluor counter | Sfp PPTase inh | Tau ThT inhib | Tau fibril FP
COc1ccc(/C(C)=N/Nc2nc3ccccc3nc2C)cc1 | -1 | ? | 25µM* | 11µM* | 6%
COc1ccc(NC(=O)CCCn2cnc3ccccc3c2=O)cc1 | 1 | nt | 50µM* | nt | nt
Cc1ccc(/C=C/C(=O)c2ccccc2O)cc1 | -1 | -20% | -17% | ? | 12%
O=[N+]([O-])c1ccc(C(=S)N2CCCC2)cc1 | 4 | 1% | 50µM* | -9% | -1%
NS(=O)(=O)c1ccc(NNC(=O)c2ccccc2)cc1 | -1 | 6% | ? | nt | 0%
CC1=NN(c2cccc(C(=O)O)c2)C(=O)/C1=C\C=C/c1ccccc1 | -3 | ? | 50µM* | 7.1µM* | ?
COc1ccc(C(=O)N2CCC3(CC2)CCN(C(c2ccccc2)c2ccccc2)CC3)cc1 | 0 | nt | ? | nt | nt
CCN(Cc1nc(-c2ccc(OC)c(OC)c2)no1)S(=O)(=O)c1ccc(OC)cc1 | nt | -24% | nt | -3% | -1%
Cc1cccc(NS(=O)(=O)c2ccc3[nH]c4c(c3c2)CCCCCC4)c1 | nt | 11µM*[quencher] | nt | 0% | 7%
Cc1ccc(Nc2nc(=O)c3cccnc3s2)cc1 | -9 | -6% | 8% | -14% | -3%
COC(=O)CN1C(=O)C2(C(C#N)=C(N)Oc3c2c(C)nn3-c2ccccc2)c2ccccc21 (stereo not drawn) | -50* | -25% | 4% | 28µM* | ?
CCn1nc([N+](=O)[O-])c(C(C#N)c2nc3ccccc3n2C)c(Cl)c1=O (stereo not drawn) | -2 | ? | -1% | 11µM* | -1%
O=C(Cn1c(=O)n(CCc2ccccc2)c(=O)c2cccnc21)Nc1ccc(F)cc1 | nt | -11% | nt | 11% | ?
CC(=O)Nc1ccc(-c2cc(-c3ccccc3)nc(-c3ccccc3)n2)cc1 | 2 | ? | 1% | 10% | 3.5µM*
O=[N+]([O-])c1cc2c(cc1/C=N/n1c(-c3ccccn3)n[nH]c1=S)OCO2 | -2 | -10% | 22µM* | ? | -7%
Cc1ccc(/C=N/N2CCN(C3c4ccccc4-c4ccccc43)CC2)o1 | 2 | -28% | 18µM* | -25% | -2%
COc1ccc(C(=O)NNc2ncnc3c2cnn3-c2ccccc2)cc1 | nt | -8% | nt | -6% | -6%
CC(C)Oc1ccc(CNC(=O)c2cc3ccccn3n2)cc1 | nt | -11% | nt | -5% | -9%
CCC(Sc1nc2ccccc2c2nc(CCn3c(C)nc4ccccc43)nn12)C(=O)Nc1ccc(F)cc1 (stereo not drawn) | nt | -17% | nt | -18% | -6%
COCCN1C=C2C(=O)C(C)(OC(=O)CCC(=O)OC)C(=O)C=C2C=C1C1CC1 (stereo not drawn) | -45* | -13%[11.6 µM] | -5% | -16%[11.5 µM] | -8%[11.6 µM]
Cc1cc(O)c(C)c2sc(N)nc12 | -1 | nt | -15% | nt | nt
